Most compounds without a hit are left out; they make up all but 19% or so of the library.
TDP1 cell noCPT: qHTS for Inhibitors of human tyrosyl-DNA phosphodiesterase 1 (TDP1): qHTS in cells in absence of CPT. DT40 Tdp1-/- hTDP1 cells, no CPT, ATP luminescence, 48 h. Potency, µM (series often up to 46.2 µM), actives largely listed as inhibitors. 15% of 420,000 active. AID 686978, 2013; also: nearly all actives have a fitted effect of over 55% in size
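Cells were dispensed at 400 per well, compounds added by pin tool, plates incubated ≥48 hr at 37 °C, then CellTiter-Glo added for 30 min at room temperature before luminescence reading. Line: DT40 Tdp1-/- complemented with hTDP1; camptothecin omitted.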
HT1080NT lethal: kills 2HG-producing HT-1080-NT fibrosarcoma cells | HT-1080-NT fibrosarcoma viability, CellTiter-Glo ATP luminescence, 48 h | Potency, µM (series often up to 46.1 µM), actives largely listed as cytotoxic | 1.6% of 360,000 active | AID 686970;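 also: NT is the 2HG producing partner of a matched IDH1 knockdown line; nearly all actives have a fitted effect of over 55% in size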
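A 48-hour cytotoxicity screen used HT-1080-NT cells plated 2 hours before compound delivery. ATP-based CellTiter-Glo luminescence measured viability, normalized to DMSO and no-cell controls.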
IL-1B inflam inh: inhibitors of inflammasome signaling (IL-1 beta secretion) | 4.7% of 360,000 active | activity change, % at 57.5 µM | THP-1 LPS/ATP IL-1B secretion, AlphaLISA, 16 h; active compounds read low | AID 743279; in the data active = activity change below about -50%; inconclusive = mostly about -30% to -49%
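THP-1 cells pretreated 1 hr with compounds (up to 57.5 uM final), then stimulated with LPS (250 ng/mL final) plus ATP (1.25 mM final); secreted IL-1B measured by AlphaLISA after 16 hr, decreased signal indicating inhibition.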
DT40 TDP1 CPT: growth inhibition of DT40 Tdp1-/-;hTDP1 cells with camptothecin (screen for TDP1 inhibitors); chicken DT40 Tdp1-/-;hTDP1 cells + 20 nM CPT, ATP luminescence, 48 h; Potency, µM (highest dose often 46.2 µM), actives largely listed as inhibitors; 12% of 420,000 active; AID 686979; also: nearly all actives have a fitted effect of over 55% in size
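Chicken DT40 Tdp1-/- cells complemented with human TDP1, 400 cells/well, exposed to compounds plus 20 nM camptothecin for at least 48 h at 37 C; viability read as ATP content by CellTiter-Glo luminescence.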
HT1080 IDH1KD tx: kills HT-1080 cells with IDH1 knockdown | HT-1080 IDH1 knockdown viability, ATP luminescence, 48 h | Potency, µM (titrated, usually from 46.1 µM), hits mostly cytotoxic | 2% of 360,000 active
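Using the IDH1-knockdown HT-1080 line run in the same batch and compound series as the NT line, viability after 48 h at 37 °C was determined by CellTiter-Glo luminescence and expressed as % activity.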
Large screens that a line does not name were inactive. Unless noted, calls follow the shape of the dose curve; as a rule, active = well fitted curve in the direction sought with a large enough effect; inconclusive = small, poorly fitted or top-dose-only effect, or another doubt; inactive = no such curve, though single readings can be large; an effect the other way counts as inactive or inconclusive.

CC(C)C#Cc1ccc2c(c1)O[C@@H](CN(C)S(=O)(=O)c1cn(C)cn1)[C@@H](C)CN([C@H](C)CO)S2(=O)=O	TDP1 cell noCPT inconclusive, DT40 TDP1 CPT inconclusive
O=C(O)c1ccc(NC2(C(=O)O)CCCC2)cc1	none
O=C1c2ccccc2C(=O)N1CCN1CCOCC1	none
Cc1ccc(N(C(=O)Cn2nnc(-c3ccc(F)cc3)n2)C(C(=O)NC(C)(C)C)c2ccncc2)cc1 (configuration not stated)	IL-1B inflam inh -69
CCN(CC(=O)Nc1cccc(S(=O)(=O)N(C)c2ccccc2)c1)Cc1cccs1	TDP1 cell noCPT inconclusive, DT40 TDP1 CPT inconclusive
COc1ccc(NS(=O)(=O)c2ccc(-c3coc(C)n3)cc2)c(OC)c1	HT1080NT lethal inconclusive, DT40 TDP1 CPT 23µM, HT1080 IDH1KD tx inconclusive
CCCCN(CCCN)c1ccc(Br)cn1	TDP1 cell noCPT inconclusive, DT40 TDP1 CPT inconclusive (no result: IL-1B inflam inh)
COc1ccc(NC(=O)c2cn(C)c(=O)c3cc(OC)c(OC)cc23)cc1OC	none
COC(=O)c1ccc(NC(=O)CSc2nc3ccc(OC)cc3[nH]2)cc1	TDP1 cell noCPT 23µM, DT40 TDP1 CPT 23µM (no result: HT1080NT lethal, IL-1B inflam inh, HT1080 IDH1KD tx)
Cc1[nH]n(-c2cccc([N+](=O)[O-])c2)c(=O)c1-c1ccccc1	TDP1 cell noCPT inconclusive
C/C(=N\O)c1ccn(S(=O)(=O)c2ccc(Cl)cc2)c1	TDP1 cell noCPT 26µM, DT40 TDP1 CPT inconclusive
N#C/C(=C\c1c[nH]c2ccccc12)C(=O)NC1CCCC1	TDP1 cell noCPT 16µM, DT40 TDP1 CPT 16µM
CCOc1ccc(/C=C2\NC(=S)NC2=O)cc1	DT40 TDP1 CPT inconclusive
CCN(CC(=O)Nc1ccc(S(=O)(=O)N2CCOCC2)cc1)Cc1ccccc1	none
C[C@H](CO)N1C[C@H](C)[C@H](CN(C)C(=O)Nc2ccc(N3CCN(C)CC3)cc2)OCc2cnnn2CCCC1=O	none
CNC(=O)N(C1=NCC(C)(C)S1)c1ccc(F)c(Cl)c1	TDP1 cell noCPT 18µM, DT40 TDP1 CPT inconclusive
CC1C(=O)Nc2ccc(S(=O)(=O)NCCc3ccc(Cl)cc3)cc2NC1=O (configuration not stated)	TDP1 cell noCPT inconclusive, DT40 TDP1 CPT inconclusive
O=C(CCC(=O)N1CCCC1)Nc1ccc(Cl)c(Cl)c1	none
Cc1cc(C)nc(SCc2ccc(C(=O)N/N=C/c3cccc(O)c3O)cc2)n1	TDP1 cell noCPT 5.8µM, HT1080NT lethal inconclusive, DT40 TDP1 CPT 5.17µM, HT1080 IDH1KD tx 2.31µM
CCC(=O)N1CCC1(C)C(=O)Nc1cc(OC)ccc1OC (configuration not stated)	none
C=C(C)CSc1nc2c(c(=O)[nH]c(=O)n2C)n1CCC(C)C	TDP1 cell noCPT 16.4µM, DT40 TDP1 CPT 14.6µM
CN1C2C=C3C(C#N)=C(N)C(C#N)(C#N)C(c4ccc(Br)cc4)C3C1CC2 (configuration not stated)	TDP1 cell noCPT 21µM, IL-1B inflam inh -101, DT40 TDP1 CPT inconclusive
O=C(NNc1ncnc2sccc12)c1ccc(Cl)cc1	TDP1 cell noCPT 9.2µM, HT1080NT lethal inconclusive, DT40 TDP1 CPT 13µM
Cc1nc(SCc2ccc(OCCC(C)C)cc2)n[nH]1	TDP1 cell noCPT inconclusive, DT40 TDP1 CPT 15µM
CCCCNC1C(CC)C(CCC)C(C#N)(C#N)C1(C#N)C#N (configuration not stated)	TDP1 cell noCPT 8.2µM, HT1080NT lethal inconclusive, IL-1B inflam inh -118, DT40 TDP1 CPT 13µM, HT1080 IDH1KD tx inconclusive
CCOC(=O)c1cc(-c2ccc(C)cc2)n(CC(=O)Nc2ccc(OC)cc2OC)c1C	TDP1 cell noCPT inconclusive, DT40 TDP1 CPT 23.1µM (no result: HT1080NT lethal, IL-1B inflam inh, HT1080 IDH1KD tx)
Cc1ccc(Nc2nc(NCCO)c3ccccc3n2)cc1C	TDP1 cell noCPT 16µM, HT1080NT lethal 23µM, IL-1B inflam inh -99, DT40 TDP1 CPT inconclusive, HT1080 IDH1KD tx 23µM
CCCCN(CC(O)COc1cccc(C)c1)CC(O)COc1cccc(C)c1 (configuration not stated)	TDP1 cell noCPT 23µM, HT1080NT lethal 21µM, IL-1B inflam inh -100, DT40 TDP1 CPT inconclusive, HT1080 IDH1KD tx 18µM
CCOc1cc(C2/C(=C(/O)c3ccc(OC(C)C)cc3)C(=O)C(=O)N2CCCOC)ccc1O (configuration not stated)	none
O=C1c2ccccc2C(c2nnnn2-c2ccc3c(c2)OCCO3)N1Cc1cccc(F)c1 (configuration not stated)	TDP1 cell noCPT 16.4µM, DT40 TDP1 CPT inconclusive
O=C(/C=C/c1ccccc1[N+](=O)[O-])NC1CCCC1	none
Cc1cccc(-c2nc(C#N)c(NCC3CCCO3)o2)c1 (configuration not stated)	TDP1 cell noCPT inconclusive
OC[C@@H]1[C@@H](c2ccccc2)C(c2ccccc2)=NN1c1ccccc1	TDP1 cell noCPT 16.4µM, DT40 TDP1 CPT inconclusive
O=C(c1cccnc1)N1CCC(Oc2ccc(C(=O)N3CCCCO3)cc2)CC1	TDP1 cell noCPT inconclusive
CC(=O)N1CCN(c2ccc(NC(=O)COc3ccc(Cl)cc3Cl)cc2)CC1	TDP1 cell noCPT 18.4µM, IL-1B inflam inh inconclusive, DT40 TDP1 CPT 23.1µM
CN(C)c1ncnc2sc(-c3ccccc3)cc12	IL-1B inflam inh -55, DT40 TDP1 CPT inconclusive
CN(CC(=O)Nc1ccccc1Br)CC(=O)NC(c1ccccc1)c1ccccc1	TDP1 cell noCPT inconclusive, IL-1B inflam inh -50.7, DT40 TDP1 CPT inconclusive
O=C(COC(=O)c1ccc([N+](=O)[O-])o1)NC1CCCc2ccccc21 (configuration not stated)	none
COc1ccc(OC)c(NC(=O)CSc2nnc(N)s2)c1	none
COc1ccc(CCNC(=O)CN2C(=O)C3(OCCCO3)c3ccccc32)cc1OC	none
O=[N+]([O-])c1cccc(C2Nc3cccc4cccc(c34)N2)c1	TDP1 cell noCPT 20.6µM, DT40 TDP1 CPT inconclusive
COc1ccc(N2C(=O)CSC23C(=O)N(CC(=O)NCc2ccccc2)c2ccccc23)cc1 (configuration not stated)	TDP1 cell noCPT inconclusive (no result: HT1080NT lethal, IL-1B inflam inh, HT1080 IDH1KD tx)
CCC(C)NC(=O)c1cccc(OCc2c(C)noc2C)c1 (configuration not stated)	none
COc1ccc(CSC(=N)N)cc1[N+](=O)[O-]	TDP1 cell noCPT 23.1µM, IL-1B inflam inh -59.6, DT40 TDP1 CPT 23.1µM
Cc1ccccc1SCC(=O)NCC1(N2CCCCC2)CCCCC1	TDP1 cell noCPT inconclusive
C/C(=N\NC(=O)CNC(=O)C1COc2ccccc2O1)c1ccco1 (configuration not stated)	none
CCOc1cc(CNCc2cc(OC)cc(OC)c2)ccc1OC	TDP1 cell noCPT 8.2µM, HT1080NT lethal inconclusive, IL-1B inflam inh -58.2, DT40 TDP1 CPT 13µM, HT1080 IDH1KD tx inconclusive

Bioassay records deposited in PubChem by National Center for Advancing Translational Sciences (NCATS).
